Assay outcomes from PubChem.
The full list was thinned out, with hits kept by preference.
TDP-43 rescue – qHTS of TDP-43 Inhibitors: NCGC Sytravon Library Screen; Potency, µM (doses to about 46.1 µM), most hits filed as activators; yeast TDP-43 toxicity rescue, BacTiter-Glo growth, 24 h; AID 1347073, 2019; 0.45% of 45,000 active; active = well fitted activation curve with a large enough effect; note: nearly all actives have a fitted effect of over 55% in size
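TDP-43-expressing yeast, pregrown in raffinose, seeded at OD600 0.02 in galactose medium with compound for 24 hr at 30 deg C. Growth read by BacTiter-Glo luminescence, so rescue of toxicity appears as activation.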
Hits are given with their value; . = inactive.

SMILES | TDP-43 rescue
CC(=O)c1ccc(Nc2nc(C(N)CCc3ccccc3)cs2)cc1 (configuration not stated) | .
Nc1nc(NCCc2ccccc2)nc(NCCO)c1[N+](=O)[O-] | .
O=C1NC(=S)S/C1=C\c1cc2ccccc2nc1N1CCCCC1 | 6.3µM
OCCC1CN(CC(c2ccccc2)c2ccccc2)CCN1C1CCCC1 (configuration not stated) | .
O=C(/C=C/c1cccc([N+](=O)[O-])c1)NCCSCc1cccc(Cl)c1 | 12.6µM
O=C(/C=C/c1ccccc1)NCCSCc1ccccc1 | .
OC[C@@H]1CN(Cc2ccc3c(c2)OCO3)C[C@H](n2cnc3c(NC4CCCC4)ncnc32)O1 | .
CN(C)c1ccc(C(=O)c2ccccc2C(=O)O)cc1[N+](=O)[O-] | .
COc1ccc2nc(NC(=O)Nc3ccccc3OC)sc2c1 | .
Nc1c(C(=O)Nc2ccc(OC(F)(F)F)cc2)sc2nc(-c3ccncc3)ccc12 | .
O=C1Nc2ccccc2Oc2cc(Oc3ccccc3)ccc21 | .
Cc1occc1C(=O)N/N=C/C(Br)=C\c1ccccc1 | .
O=C(Nc1ccc2ccccc2c1)c1ccccc1O | .
Cc1sc(-n2cccc2)c(C(C)NC(=O)Nc2cccc(C(F)(F)F)c2)c1C (configuration not stated) | .
CCn1c(COc2ccccc2Cl)nnc1SCC(=O)Nc1ncccc1C | .
Cc1ccc(-c2cnc(C(O)c3ccc(C)cc3)[nH]2)cc1 (configuration not stated) | .
CC(CN1CCOCC1)OC(=O)CCc1ccccc1 (configuration not stated) | .
Cc1ccc(CSc2nnc(-c3ccco3)o2)cc1 | 13µM
CCCCN(C)c1c(C)nc2ccc(C(=O)NCCOc3ccc(OC)cc3)cn12 | .
CC1(c2ccccc2)NC(=O)N(CC(=O)N(c2ccccc2)C2CCS(=O)(=O)C2)C1=O (configuration not stated) | .
C#CCOc1c(Br)cc(/C=C2/C(=O)ON=C2C)cc1OC | .
COc1ccc(-c2csc(NC(=S)NC(=O)c3cccs3)n2)cc1OC | .
COc1cc(C(C)=O)ccc1COc1ccc(C(=O)OC(C)C(=O)NC(N)=O)cc1OC (configuration not stated) | .
COc1ccc2nc(N3CCCCC3)c(/C=C3\SC(=S)NC3=O)cc2c1 | .
CCc1ccccc1NC(=O)Cn1nnc(-c2nc(-c3ccc(C)cc3)no2)c1N | .
SMILES | TDP-43 rescue
COc1cccc(-c2cc3nc(NCc4ccc(C)cc4C)n(C)c(=O)c3s2)c1 | .
CC(=O)N1CCN(C(=O)C2CCN(S(=O)(=O)c3ccccc3C(F)(F)F)CC2)CC1 | .
CC(C)CC(=O)NC(=S)NNC(=O)c1ccc([N+](=O)[O-])cc1 | 11.2µM
COc1ccc(CNCCC(c2ccc(C)cc2)c2ccco2)cc1 (configuration not stated) | .
COc1ccccc1-c1c(C)nn2c(C(F)(F)F)cc(-c3ccccc3)nc12 | .
CC(=O)c1ccc(NC(=O)CSc2nnc(-c3ccco3)o2)cc1 | .
CCC(Oc1ccccc1)C(=O)Nc1ccc(O)c(-c2nc3cc(C)ccc3o2)c1 (configuration not stated) | .
N/C(=N\OC(=O)c1ccc([N+](=O)[O-])cc1)c1cccnc1 | .
CCOc1ccc(NC(=O)CNC(=O)COc2ccccc2)cc1 | .
COc1ccc(CNC(=O)c2cc3sccc3n2C)cc1 | 12.6µM
CC(NC(=O)OCc1ccccc1)C(=O)Oc1cc2oc(=O)cc(-c3ccccc3)c2cc1Cl (configuration not stated) | 4.47µM
CC(O)(c1cccc(F)c1)c1nc(-c2ccncc2)cs1 (configuration not stated) | .
CCC/C(O)=C1\C(=O)CC(C)(C)CC1=Nc1cccc([N+](=O)[O-])c1 | .
CCOC(=O)c1ccc[n+](CC(=O)Nc2cc(C(F)(F)F)ccc2Cl)c1 | .
Cn1c(=O)c2c(ncn2CCOc2ccc(Br)cc2)n(C)c1=O | 11.2µM
COc1cccc(NC(=O)COC(=O)CCSc2ccccc2)c1 | .
O=[N+]([O-])c1ccccc1S(=O)(=O)NCc1ccco1 | .
N#C/C(=C\c1ccccc1)C(=O)N1CCN(c2ccccc2F)CC1 | .
CC(O)(c1ccccc1)c1nc(-c2cccc(C(=O)O)c2)cs1 (configuration not stated) | .
COc1ccc(-c2csc(NCc3ccco3)n2)cc1C | 18µM
COc1cccc(CNC(=O)c2oc3ccc4c(c3c2C)C(=O)CC(C)(C)O4)c1OC | .
O=C(NCc1cccc(C(F)(F)F)c1)c1csc([C@H]2C[C@H](O)[C@@H](CO)O2)n1 | .
COCc1cc(C)nc2sc(C(=O)Nc3cc(C)ccc3F)c(N)c12 | .
CCn1c(CNC(=O)c2ccco2)nnc1SCC(=O)Nc1ccccc1Cl | .
CC1(C(=O)NCCc2ccccc2)Cc2c(-c3ccccc3)ccnc2O1 (configuration not stated) | .
SMILES | TDP-43 rescue
CCn1c(SCC(=O)NNC(=O)c2ccc(OC)cc2)nnc1C1CC1 | .
CC(C)Oc1ccc(Br)cc1C(=O)N/N=C/c1c[nH]c2ccccc12 | .
O=S(=O)(NCCC(c1ccc(F)cc1)c1ccco1)c1ccccc1 (configuration not stated) | 18µM
O=C(c1cccc([N+](=O)[O-])c1)c1ccc2c(c1)OCCOCCOCCO2 | .
O=C(CCCSc1nc2ccccc2s1)NCc1ccc2c(c1)OCO2 | 13µM
CC1CCN(CC(C)OC(=O)c2ccco2)CC1 (configuration not stated) | .
CC(C)Cc1csc(NC(=O)c2ccc(F)cc2)c1C(=O)O | .
CCn1c2ccccc2c2cc(CN3CCN(Cc4ccccc4Cl)CC3)ccc21 | .
Cc1cc(/C=C(\C#N)C(=O)N2CCCCC2)cc(C)c1O | .
O=C(COC(=O)c1c(Cl)ccc(Cl)c1Cl)NCC1CCCO1 (configuration not stated) | 14.1µM
COc1cc(CNc2ccc(N3CCN(C(C)=O)CC3)cc2)ccc1OCc1ccc(F)cc1 | .
Cc1ccc(CN(C(=O)COc2c(C)cccc2C)C2CCS(=O)(=O)C2)o1 (configuration not stated) | .
CN1CCN(S(=O)(=O)c2ccc(NCc3ccc4c(c3)OCO4)nc2)CC1 | .
O=C(/C=C/c1cccc([N+](=O)[O-])c1)NCCc1ccc(F)cc1 | .
Cc1nn(CC(=O)NCCc2ccccc2Cl)c(=O)c2nn(-c3ccccc3)c(C)c12 | .
COC(=O)c1ccc(Cl)cc1NC(=O)NC(C)c1c(-n2cccc2)sc(C)c1C (configuration not stated) | .
Cc1cc([N+](=O)[O-])ccc1NCc1ccccc1[N+](=O)[O-] | .
Cc1nc(C)n(C(C)CNS(=O)(=O)c2ccc(C)c(C)c2)n1 (configuration not stated) | .
NC(=S)N/N=C/c1ccc(-c2ccc(SC(F)F)cc2)o1 | .
COc1ccccc1-c1cn(C(C)(C)C)nc1C | 11µM
CCC(C)C(=O)Nc1nc2ccc(OC)cc2s1 (configuration not stated) | 11µM
Cc1cc(C)c2oc(-c3ccc(NC(=O)COc4ccccc4C)cc3)nc2c1 | .
COC(=O)c1c(NC(=O)CSc2ncnc3ccccc23)sc(C)c1C | .
O=S(=O)(c1ccccc1C(F)(F)F)N1CCN(c2ncnc3sccc23)CC1 | 11.2µM
COc1ccccc1N1CCN(C(=O)c2ccc(NS(=O)(=O)c3ccc(C)cc3)cc2)CC1 | .
Cc1cc(C)c(S(=O)(=O)N2CCN(C(=O)N(C)C)CC2)c(C)c1 | .
O=C(O)c1ccccc1C(=O)Nc1ccc(Oc2ccc3ccccc3c2)cc1 | 22µM
C#CCOc1nc(Nc2cccc([N+](=O)[O-])c2)nc(OCC#C)n1 | .
CN(Cc1ccc(F)cc1)C(=O)COc1ccccc1-c1ccccc1 | 25.1µM
